Measles CPE – protection of cells from measles virus; Measles virus-infected cells, CPE protection, absorbance; protection (pct of control), % at 4 µM; actives 1.5% (n = 140,000); AID 841; in the data active = protection mostly above about 24%, no sharp cut-off; inactive = mostly below about 26%
CYP2C9 inh – inhibitors of human CYP2C9 | inhibition, % at 5 µM | AID 777 | CYP2C9 Supersomes, luciferin-H conversion, luminescence | actives 20% (n = 96,000);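 active = blocking of liver enzyme CYP2C9 beyond about 50% at 5 µM, limit read from the data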
Target sequence (P11712 whole entry, looked up): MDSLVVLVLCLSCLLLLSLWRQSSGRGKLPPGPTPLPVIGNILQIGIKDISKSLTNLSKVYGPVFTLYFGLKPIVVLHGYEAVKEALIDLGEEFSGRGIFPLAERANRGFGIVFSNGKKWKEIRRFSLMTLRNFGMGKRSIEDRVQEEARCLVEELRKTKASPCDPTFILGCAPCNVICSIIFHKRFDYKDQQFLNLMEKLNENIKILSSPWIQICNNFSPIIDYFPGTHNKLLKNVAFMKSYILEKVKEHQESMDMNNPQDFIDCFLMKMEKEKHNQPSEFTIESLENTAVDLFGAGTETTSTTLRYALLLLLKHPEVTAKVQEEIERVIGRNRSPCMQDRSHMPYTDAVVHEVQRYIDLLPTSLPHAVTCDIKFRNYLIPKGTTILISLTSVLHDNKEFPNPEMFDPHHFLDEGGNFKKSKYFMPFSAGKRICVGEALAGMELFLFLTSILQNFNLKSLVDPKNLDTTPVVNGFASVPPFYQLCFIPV
CYP2C19 inh – blocks human cytochrome P450 2C19; P33261; CYP2C19 Supersomes, luciferin-H EGE luminescence, 30 min; inhibition, % at 5 µM; actives 21% (n = 96,000);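 active = CYP2C19 inhibition above a set limit at 5 µM in the primary screen, cut at about 50% in these data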;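 note: plate controls were negative control wells for no effect and 2.5 mM tranylcypromine positive control for full effect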
CYP2C9 activ – activators of human CYP2C9 | P11712 | recombinant CYP2C9, luciferin-H conversion, luminescence; active compounds read high; factor 1 = untreated enzyme, 0 = blocked | activation factor at 5 µM | actives 1.4% (n = 96,000);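 active = activation factor of 2 or more for CYP2C9 at a 5 µM dose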;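 note: 0 = sulfaphenazole-blocked wells and 1 = vehicle-only wells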
CYP2C19 act – cytochrome P450 2C19 (human) activation; P33261; recombinant CYP2C19, luciferin-H EGE luminescence; active compounds read high; 0 = fully inhibited enzyme, 1 = untreated enzyme; activation factor at 5 µM; 96,000 tested, under 10 active;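 active = activation factor of at least 2 at 5 µM in the primary screen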;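 note: 0 = wells with 2.5 mM tranylcypromine and 1 = vehicle-only wells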
The depositor's hits bear a star; · = no result given. Sampled rows, rich in hits. Any-hit rate of the full collection: about 22%.

SMILES | Measles CPE | CYP2C9 inh | CYP2C19 inh | CYP2C9 activ | CYP2C19 act
O=C(Nc1nc(=O)c2ccccc2s1)c1ccccc1 | 2 | -2 | -8 | 1 | 1.1
Cc1ccc(NC(=O)c2cccc(N3C(=O)C4C5CCC(C5)C4C3=O)c2)c(C)c1 (configuration not stated) | 15 | · | · | · | ·
CCn1c(SC/C=C/c2ccccc2)nnc1-c1cccs1 | 3 | 82* | 99* | 0.2 | 0
CCOC(=O)N1CCN(S(=O)(=O)c2cccs2)CC1 | 3 | 24 | 57* | 0.8 | 0.4
CCOc1ccc(C2CC(c3cccc(OC)c3)n3nc(N)nc3N2)cc1 (configuration not stated) | 13 | 21 | 3 | 0.8 | 1
CCN(CC)CCCNC(=O)c1cc2c(=O)n(C)c3ccccc3c2n1C | 4 | -1 | -5 | 1 | 1.1
CCN=C(N/N=C/c1ccc([N+](=O)[O-])cc1)SC | 7 | 27 | 43 | 0.7 | 0.6
Cc1ccc(C2Oc3ccccc3C3=C2C(c2cccs2)n2ncnc2N3)cc1 (configuration not stated) | 15 | 50 | 17 | 0.5 | 0.8
O=C(NCc1ccco1)c1cc(C(=O)C2CC2)c[nH]1 | 30 | 14 | 15 | 0.9 | 0.8
Cc1ccc(SC/C(O)=C(\C#N)c2nc3ccccc3n2C)cc1 | 2 | 50* | 30 | 0.5 | 0.7
Cc1ccc(-c2cc(C(=O)NCCCn3ccnc3)c3ccccc3n2)s1 | 11 | · | · | · | ·
Cc1ccc(OCCN2CCN(CC(O)Cn3c4ccccc4c4ccccc43)CC2)cc1 (configuration not stated) | 20 | · | · | · | ·
COc1cccc(CNc2nc3nc(C)cc(C)n3n2)c1 | 29 | -61 | 29 | 1.6 | 0.7
COc1ccc(N(CC(=O)Nc2cc(C)ccc2C)S(=O)(=O)c2c(C)nn(C)c2C)cc1 | 2 | 29 | 55* | 0.7 | 0.4
O=c1c2ccccc2cnn1Cc1n[nH]c(=S)n1-c1ccccc1 | 6 | · | · | · | ·
COC(=O)c1cc(NCc2ccccc2F)ccc1N1CCOCC1 | 23 | 55* | 87* | 0.5 | 0.1
O=C(COc1ccc(S(=O)(=O)NC2CCCCC2)cc1Cl)NCC1CCCO1 (configuration not stated) | 6 | 90* | 58* | 0.1 | 0.4
COc1cccc(C(=O)Nc2cccc(OCC(=O)O)c2)c1 | 7 | 36 | 70* | 0.6 | 0.3
c1coc(CN=C2NC(=NCc3ccco3)c3ccccc32)c1 | 9 | 40 | 55* | 0.6 | 0.4
COCCn1nnnc1C(c1ccccc1)N1CCN(c2ccccc2)CC1 (configuration not stated) | 4 | · | · | · | ·
C/C(=C/Cc1c(O)cc2oc(C)cc(=O)c2c1O)COC1OC(CO)C(O)C(O)C1O (configuration not stated) | 18 | · | · | · | ·
COc1ccc(-n2c(SCC(=O)Nc3nccs3)nnc2-c2ccoc2C)cc1 | 24 | 62* | 75* | 0.4 | 0.2
O=[N+]([O-])c1cccc(-n2nnnc2CN2CCCCCC2)c1 | 33* | 43 | 94* | 0.6 | 0.1
CC1=C(C(=O)OC(C)(C)C)C(c2cccs2)NC(=O)N1 (configuration not stated) | 3 | · | · | · | ·
COc1cccc(CNc2ccc3c(c2)CCC3)c1 | 12 | -11 | 13 | 1.1 | 0.9
SMILES | Measles CPE | CYP2C9 inh | CYP2C19 inh | CYP2C9 activ | CYP2C19 act
O=C(/C=C/c1ccc2c(c1)OCO2)NCCSCc1c(Cl)cccc1Cl | 6 | · | · | · | ·
CCc1ccc(S(=O)(=O)Nc2c(C)nn(C)c2C)cc1 | 3 | 20 | 84* | 0.8 | 0.2
O=c1c2ccccc2nc(-c2ccccc2)n1CCCN1CCOCC1 | 25* | -22 | -14 | 1.2 | 1.1
COc1ccc(NC(=S)N2CCC(c3nc4ccccc4[nH]3)CC2)c(OC)c1 | 5 | 59* | 22 | 0.4 | 0.8
CC(C)N(Cc1nc(-c2ccc(Cl)cc2)no1)C(=O)CCC1CCCC1 | 7 | 33 | 30 | 0.7 | 0.7
O=C(COc1ccc(C(F)(F)F)cc1[N+](=O)[O-])Nc1cccc(C(F)(F)F)c1 | 50* | · | · | · | ·
CCn1c(O)c(C=NCc2cccs2)c(=O)n(CC)c1=S | 3 | 83* | 34 | 0.2 | 0.7
O=C1CSC(c2cn(-c3ccccc3)nc2-c2ccccc2)N1Cc1ccco1 (configuration not stated) | 28 | 96* | 86* | 0 | 0.1
COCCNC(=O)C(c1ccco1)N(C(=O)Cn1nnc2ccccc21)c1ccccc1C (configuration not stated) | 23 | -2 | 1 | 1 | 1
CCCCn1c(SCc2nc(N)nc(Nc3ccccc3C)n2)nc2ccccc2c1=O | 24 | 99* | 87* | 0 | 0.1
COCCCN1C(=O)c2[nH]nc(-c3ccccc3O)c2C1c1cccc(Cl)c1 (configuration not stated) | 10 | 35 | 40 | 0.6 | 0.6
CC12CCC(C(=O)NCc3ccccc3)(OC1=O)C2(C)C (configuration not stated) | 4 | -25 | -8 | 1.2 | 1.1
